Measured values taken from PubChem BioAssay (Tox21).
Inconclusive results are not listed. Entries that show only a call come without a potency. Active and inactive are the calls of the source. Calls follow the shape of the dose curve; as a rule, active = well fitted cell-killing curve with a large enough effect in the repeat runs; inconclusive = weak or mixed curves, or effect the other way; inactive = flat fitted curve, though single readings scatter.

What was measured:
[1] = cAMP Responsive Elements (CRE) small molecule antagonists, cell-based qHTS assay: qHTS cell viability counter screen (AID 2060913); also: nearly all actives have a fitted effect of over 40% in size
In short: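 CRE-bla HEK293T cells were seeded in assay medium with 10% dialyzed FBS, incubated 18 hrs at 37 C, then exposed to compounds plus 0.25 uM final NKH477 for 3 hrs. Viability was read by CellTiter-Glo luminescence after 30 min, in the same wells.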

[2] = cAMP Responsive Elements (CRE) small molecule agonists, cell-based qHTS assay: qHTS cell viability counter screen (AID 2060914);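 also: viability read after 3 h of compound exposure; nearly all actives have a fitted effect of over 50% in size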
In short: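 Cells are seeded and incubated 18 h, treated with compounds in DMSO for 3 h, read for the bla reporter, then given CellTiter-Glo; luminescence is measured after 30 min at room temperature.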
Potency is read from the fitted curve at half-maximal effect.

SMILES	Potency [1]	Potency [2]
c1ccc(B(c2ccccc2)c2ccccc2)cc1	inactive	inactive
CN(C)CCCN1c2ccccc2CCc2ccccc21	inactive	inactive
CC(COC(=O)c1ccccc1)OC(=O)c1ccccc1 (stereo unspecified)	inactive	inactive
C=CC(=O)OCC(CO)(COCC(COC(=O)C=C)(COC(=O)C=C)COC(=O)C=C)COC(=O)C=C	30.3 µM (active)	42.7 µM (active)
CCN(CC)CCNC(=O)c1ccc(N)cc1	inactive	inactive
CC(C)C(O)C(C)(C)CO (stereo unspecified)	inactive	inactive
OB(O)O	inactive	inactive
CCN(CCCc1ccccc1)CCCc1ccccc1	inactive	inactive
O=C1OC2(c3cc(Br)c(O)c(Br)c3Oc3c2cc(Br)c(O)c3Br)c2c(Cl)c(Cl)c(Cl)c(Cl)c21	inactive	inactive
COC(C)OC	inactive	inactive
COCCCC/C(=N\OCCN)c1ccc(C(F)(F)F)cc1	inactive	inactive
CC1(C)S[C@@H]2[C@H](NC(=O)C(c3ccccc3)S(=O)(=O)O)C(=O)N2[C@H]1C(=O)O (stereo partly specified)	inactive	inactive
COC(=O)CCCC(=O)OC	inactive	inactive
CCCCC(CC)COC(=O)CCCCCCCC(=O)OCC(CC)CCCC (stereo unspecified)	inactive	inactive
CCOC(=O)Nc1ccc(NCc2ccc(F)cc2)nc1N	inactive	inactive
Cc1nc(C2CCCCC2)c(-c2ccc(S(N)(=O)=O)c(F)c2)o1	inactive	inactive
CC(=O)C=O	inactive	inactive
N=C(N)c1ccc(OCCCCCOc2ccc(C(=N)N)cc2)cc1	inactive	inactive
O=C1CCc2ccccc2O1	inactive	inactive
O=C=Nc1ccc(Cl)c(Cl)c1	inactive	inactive
OCc1ccccn1	inactive	inactive
CC(=O)Nc1ccc(S(=O)(=O)Nc2cc(C)on2)cc1	inactive	inactive
CCCNC(C)C(=O)Nc1c(C)csc1C(=O)OC (stereo unspecified)	inactive	inactive
C=CC(=O)OCCCC	inactive	inactive

SMILES	Potency [1]	Potency [2]
CCC(C(=O)NC(N)=O)c1ccccc1 (stereo unspecified)	inactive	inactive
NS(=O)(=O)O	inactive	inactive
CC(C)(C)c1cc(CCC(=O)OCCSCCOC(=O)CCc2cc(C(C)(C)C)c(O)c(C(C)(C)C)c2)cc(C(C)(C)C)c1O	inactive	inactive
CCCCOCCOCCOC(=O)CCCCC(=O)OCCOCCOCCCC	inactive	inactive
CCN(C(=O)N(CC)c1ccccc1)c1ccccc1	inactive	inactive
Nc1ccc2c(c1)C(=O)c1ccccc1C2=O	inactive	inactive
c1ccc2sc(SN3CCOCC3)nc2c1	inactive	inactive
CCC1=C(C)CN(C(=O)NCCc2ccc(S(=O)(=O)NC(=O)NC3CCC(C)CC3)cc2)C1=O (stereo unspecified)	inactive	inactive
O=Cc1ccc(Cl)cc1	inactive	inactive
C=C(C)C(=O)OCC(O)COc1ccc(C(C)(C)c2ccc(OCC(O)COC(=O)C(=C)C)cc2)cc1 (stereo unspecified)	61.1 µM (active)	61.1 µM (active)
OCCOc1ccc(OCCO)cc1	inactive	inactive
OC(CCN1CCCCC1)(c1ccccc1)c1ccccc1	inactive	inactive
Oc1cccc(-c2c3nc(c(-c4cccc(O)c4)c4ccc([nH]4)c(-c4cccc(O)c4)c4nc(c(-c5cccc(O)c5)c5ccc2[nH]5)CC4)C=C3)c1	inactive	inactive
FC(F)(F)c1ccccc1	inactive	inactive
CNC1CCCN(c2c(F)cc3c(=O)c(C(=O)O)cn(C4CC4)c3c2OC)C1 (stereo unspecified)	inactive	inactive
CC(=O)C1(C)CC2=C(CCCC2(C)C)CC1C (stereo unspecified)	inactive	inactive
Cc1cc(NS(=O)(=O)c2ccc(N)cc2)no1	inactive	inactive
CN(C)CCC(c1ccccc1)c1ccccn1 (stereo unspecified)	inactive	inactive
OCCOCCOCCO	inactive	inactive
CC(C)(C)NCC(O)COc1cccc2c1CCC(=O)N2 (stereo unspecified)	inactive	inactive
COC(=O)NN	inactive	inactive
CC(=O)N(CC(O)CO)c1c(I)c(C(=O)NCCO)c(I)c(C(=O)NCC(O)CO)c1I (stereo unspecified)	inactive	inactive
COc1cc(S(=O)(=O)Nc2ccccc2)c(OC)cc1N	inactive	inactive
CC(C)=CCCC(C)CC=O (stereo unspecified)	inactive	inactive
